Bioassay records: PubChem, Broad Institute
Shown are actives, neighbours in structure and some others; about 1.8% of the full set was active somewhere.
CFTR F508del cor: F508del CFTR correction, initial screen, CFBE line, single point | AID 720511, 2013 | CFBE cells, YFP halide quenching; stimulated with forskolin plus potentiator P3; % fluorescence drop versus neutral controls | actives 0.36% (n = 350,000) | activity (quench increase), % at 7.58 µM;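 active means mean added fluorescence quench of at least 8% versus neutral control, with both replicates also reaching 8%; inconclusive means only one of the mean or replicate conditions met; inactive means mean below 8% and not both replicates reaching 8%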;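 further: cells transiently co-express mutant CFTR-F508del with the halide-sensitive YFP; corrector assay measuring rescue of mutant channel to the surface after 24 h compound exposure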
EWS-Fli block: EWS/Fli-driven NR0B1 reporter inhibitors, primary screen, A673 cells, NR0B1 luciferase, luminescence, MLPCN library; AID 651661, 2012; inhibition, % at 12.6 µM; actives 0.67% (n = 350,000); viability-normalised;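 active means mean inhibition of at least 50% after viability correction, with every replicate also passing that limit; inconclusive means mean reaches 50% but only one of two replicates passes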;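 further: firefly luciferase signal divided by Alamar Blue viability fluorescence both relative to DMSO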
LGR2 antag: inhibitors of bursicon-induced LGR2 CRE-luciferase signal, primary screen, cell-based, HEK293, CRE-luciferase reporter, bursicon stimulation | Drosophila bursicon receptor LGR2 (rickets) | bursicon-stimulated, 4 h | inhibition, % at 9.99 µM | actives 0.35% (n = 380,000) | AID 720647, 2013;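 active means drop in luminescence signal, shown as inhibition above about 50% in the replicate tests, limit read from the data, passing the limit was not always enough; inconclusive means probably only some replicates passing the limit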;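 further: agonist challenge used bursicon conditioned medium at about half maximal strength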
PAX8 reporter: inhibitors of PAX8-driven TPO luciferase reporter, primary screen, RMG-I cells, single concentration | SteadyGlo, 24 h | inhibition, % at 12.6 µM | actives 1.2% (n = 360,000);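 active means mean replicate inhibition at least 60% with every replicate also reaching 60%; inconclusive means only one of the two criteria is met; inactive means mean below 60% and not all replicates reaching 60%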;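 further: luciferase light reporting Pax8 driven TPO promoter activity; plate controls were median of neutral control wells for no effect and mitoxantrone controls for full effect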
Active calls of the source: *; ? = inconclusive; . = no result shown.

SMILES | CFTR F508del cor | EWS-Fli block | LGR2 antag | PAX8 reporter
CC(=O)n1cc(N(C(=O)CCl)c2ccc([N+](=O)[O-])cc2)c2ccccc21 | 3 | 56* | -10 | 19
CCOC(=O)c1c(-c2ccc(F)cc2)csc1NC(=O)CN1C(=O)NC2(CCCCC2C)C1=O (configuration not stated) | . | 22 | 2 | 99*
COc1cccc2oc3ccc(C#Cc4ccccn4)cc3c(=O)c12 | -1 | -62 | 83* | -61
OC[C@@H]1[C@H](c2ccc(-c3ccc(F)cc3)cc2)[C@@H]2CN(CCC(F)(F)F)CCCCN12 | 0 | . | -5 | 93*
COc1ccc(NC(=O)C(c2ccccc2)c2ccccc2)cn1 | -1 | -8 | 13 | 0
CC(=O)n1cc(N(C(=O)CCl)c2ccccc2)c2ccccc21 | -8 | 40 | 12 | 109*
O=C(Nc1ccc(-c2nc3ccccc3s2)cc1)C1=COCCO1 | . | . | 95* | -89
CN(Cc1cccs1)C(=O)c1cccc(S(=O)(=O)N2CCCCCC2)c1 | 31* | 1 | -17 | -1
C/C=C/c1ccc([C@@H]2[C@H](CO)N(C(=O)CC)C23CN(C(=O)c2ccccc2)C3)cc1 | 1 | -3 | -3 | 5
C[C@@H]1CN([C@@H](C)CO)C(=O)c2cc(C#CCN(C)C)cnc2O[C@@H]1CN(C)Cc1ccc(-c2ccccc2)cc1 | -4 | 35 | -12 | .
O=C(Nc1ccccc1C(=O)Nc1nnc(C(F)(F)F)s1)c1ccccc1Cl | 6 | 17 | 25 | 63*
O=[N+]([O-])c1ccc(NN=Cc2ccccc2O)nc1 | -1 | -81 | -44 | -20
COc1cc(Cl)c(NC2=CC(=O)C(=O)c3ccccc32)c(OC)c1 | 7 | 5 | -13 | 95*
CC(=O)Nc1ccc(NC(=O)CSc2nnc(C)c(=O)[nH]2)cc1 | -2 | 9 | -3 | 24
C=CCC[C@H](Cc1ccc(F)cc1)C(=O)OC[C@@H](Cc1c[nH]c2ccccc12)NC(=O)[C@@H](CC=C)CC(=O)N(CCO)Cc1ccccc1 | -1 | 8 | 28 | 84*
COc1ccc(CN(C)C[C@@H]2Oc3ccc(NC(=O)c4ccncc4)cc3C(=O)N([C@H](C)CO)C[C@H]2C)cc1 | 1 | -4 | -7 | -14
CO[C@H]1CN(C)C(=O)c2cc(NC(=O)C3CCC3)ccc2OC[C@H](C)N(Cc2nccs2)C[C@@H]1C | 1 | -1 | 2 | 0
COc1ccccc1C#Cc1ccc2c(c1)O[C@@H](CN(C)Cc1ccncc1)[C@H](C)CN([C@H](C)CO)S2(=O)=O | 2 | 38 | 34 | 99*
Cc1ccccc1S(=O)(=O)Oc1ccc2ccc(O)cc2c1 | 0 | -112 | -49 | -77
C[C@H](CO)N1C[C@H](C)[C@H](CN(C)CC2CC2)OCCCC[C@H](C)Oc2ccc(NC(=O)Nc3ccc(C(F)(F)F)cc3)cc2C1=O | 1 | 5 | 16 | 73*
COc1cc(-c2noc(C)c2C#Cc2ccccn2)cc(OC)c1OC | 10* | 54* | -7 | 29
COc1cccc(-c2ccc3c(c2)[C@@H]2[C@@H](CCN2C(=O)CC2CC2)[C@H](CO)N3C)c1 | 1 | -4 | 4 | 67*
Nc1ccn([C@@H]2O[C@H](C(=O)N[C@H](Cc3ccccc3)C(=O)N[C@H]3CCCCNC3=O)[C@@H](O)[C@H]2O)c(=O)n1 | 0 | 0 | 4 | -13
COc1cc2c(c(OC)c1OC)-c1ccc(SC)c(=O)cc1C(NC=O)CC2 (configuration not stated) | -2 | 62* | 20 | 100*
CCOc1ccc(C(=O)c2cc([N+](=O)[O-])ccc2N2CCOCC2)cc1 | . | 33 | 3 | 91*
SMILES | CFTR F508del cor | EWS-Fli block | LGR2 antag | PAX8 reporter
C[C@@H]1CCCCO[C@@H](CN(C)CC2CCCCC2)[C@H](C)CN([C@H](C)CO)C(=O)c2cc(NC(=O)Nc3cccc4ccccc34)ccc2O1 | 5 | 90* | 10 | -14
O=C(O)c1ccc(NN=Cc2cc(=O)[nH]c(=O)[nH]2)cc1 | 0 | -12 | -7 | -11
O=C(O)c1cccc(-c2nc3ccccc3[nH]2)c1 | . | 44 | 94* | 48
CC[N+](C)(CC)CCC/C(=N/O)C(O)(c1ccccc1)c1ccccc1 | -1 | -8 | 10 | 8
COc1ccc(-c2c[n+](CC(=O)N3c4ccccc4Sc4ccccc43)c3n2CCC3)cc1 | -1 | 3 | 2 | 76*
CCC(c1nc2ccccc2[nH]1)n1c(C)nc2ccccc21 (configuration not stated) | -4 | -2 | -6 | -7
CNC[C@H](CC1CCCCC1)NC[C@H](CO)NCC1(c2ccccc2)CC1 | 1 | 9 | 10 | 13
CN(C)CCCNc1cc(O)c2ncccc2c1 | -3 | -7 | 97* | 5
C=CCN1C(=O)[C@]2(O[C@H](CCO)[C@@H]([Si](C)(C)c3ccc(OC)cc3)[C@@H]2C)c2cc(I)ccc21 | -5 | 30 | . | 105*
COCCn1c(C)cc(C(=O)CSc2nnc3ccccn23)c1C | -2 | 63* | 62* | 32
CN(Cc1cccs1)C(=O)c1ccc(S(=O)(=O)N2CCCCC2)cc1 | -3 | -4 | -17 | -8
N#C[C@H]1[C@@H](c2ccc(-c3cccc(F)c3)cc2)[C@H](CO)N1C(=O)NC1CCCC1 | 0 | -4 | 21 | 6
COc1ccc(-c2cc(NC=O)c3ncc(-c4ccc(OC)c(OC)c4)n3c2)c(OC)c1 | 2 | 47 | -46 | 83*
O=C(NOCc1ccccc1)c1ccc(Cl)cc1Cl | 2 | 50 | 82* | 11
O=C(Nc1cccc(Cl)c1N1CCOCC1)c1cccnc1Cl | 0 | 13 | 6 | -8
O=C(CN1C(=O)/C(=C\c2ccccc2Cl)Oc2ccccc21)NCc1cccnc1 | . | -5 | 5 | 8
